# Test results reported in article PMC10726135, “HNF4α isoforms regulate the circadian balance between carbohydrate and lipid metabolism in the liver”.
# Whole data set: some 18,000 sequences, median “log2 normalized intensity” near 0.39, cut for the highest 2% near 6.6. The entries come from a sample that favours the highest values as a whole.
# Target: T1, HNF4alpha2 (COS-7 nuclear extract) (Homo sapiens, UniProt P41235 1-474)
# T1 sequence: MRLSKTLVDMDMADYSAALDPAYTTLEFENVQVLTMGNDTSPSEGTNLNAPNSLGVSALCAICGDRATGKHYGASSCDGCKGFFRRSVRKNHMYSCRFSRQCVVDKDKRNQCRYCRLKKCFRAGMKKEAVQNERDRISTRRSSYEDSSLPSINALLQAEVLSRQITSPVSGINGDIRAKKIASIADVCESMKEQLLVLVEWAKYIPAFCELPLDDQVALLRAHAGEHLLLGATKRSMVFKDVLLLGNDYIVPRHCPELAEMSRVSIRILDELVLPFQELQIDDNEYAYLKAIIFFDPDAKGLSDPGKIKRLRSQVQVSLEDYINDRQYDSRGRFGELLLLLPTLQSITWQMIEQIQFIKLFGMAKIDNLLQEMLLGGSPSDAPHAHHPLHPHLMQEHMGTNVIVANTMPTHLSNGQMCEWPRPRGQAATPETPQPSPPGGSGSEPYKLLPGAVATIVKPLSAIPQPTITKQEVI
# Assay: protein-binding microarray; COS-7 nuclear extract on double-stranded Agilent 4x180k PBM; binding buffer, salt, pH and temperature not given in the material; high values mean tight binding
# Conditions: chain copies: 2; label: 3' end of strand 1 on the slide; dsDNA, one strand shown
# How it was run: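 A human HNF4α isoform was expressed in COS-7 cells by transient CaPO4 transfection, and nuclear extracts were prepared. These were applied to a custom Agilent SurePrint G3 4x180k array carrying ~44,000 test sequences in quadruplicate as double-stranded ~60-nt oligonucleotides, and an Agilent G2565CA scanner imaged bound HNF4α at 2-µm resolution. The background-corrected, normalized gProcessedSignal from Agilent software was used as the binding signal.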
row,Sequence,binding signal [log2 normalized intensity]
1,CTGTGCTGCCCTTTGCCCTTTGGGAAGGGGGCCTAGGGAGATTAGAGTATCGGTCGA,5.8
2,TTTCATTCCACTGACTTGCAACCTTTGCCCGCCTAGGGAGATTAGAGTATCGGTCGA,6.76
3,TTTTTGGCCTTTACCCCTTGAGTTTGAACTGCCTAGGGAGATTAGAGTATCGGTCGA,3.59
4,CAGAAAAATGGAGCAGCTCTGTATTGAGATGCCTAGGGAGATTAGAGTATCGGTCGA,-0.99
5,ACACAGTACTTTGTACATGGGAATAGACATGCCTAGGGAGATTAGAGTATCGGTCGA,0.863
6,ACTCAGGCATTCTGACCTTTGTCTCCAGGCGCCTAGGGAGATTAGAGTATCGGTCGA,5.69
7,ATGACCTTTGACTGAGATGGGAGCAGTGCTGCCTAGGGAGATTAGAGTATCGGTCGA,2.23
8,TAAGGAGCTGAGTCATAGTGGACTTTGCCTGCCTAGGGAGATTAGAGTATCGGTCGA,6.9
9,CAGTAACTGTCATGGATGACCTCTTTTAGTGCCTAGGGAGATTAGAGTATCGGTCGA,3.08
10,AGTCTGATTCTAGGGCCCATGCCCTTAGCCGCCTAGGGAGATTAGAGTATCGGTCGA,0.883
11,CATGGGTCTCTTCCTCAGTTTGTTCTTGGGGCCTAGGGAGATTAGAGTATCGGTCGA,1.18
12,AATTCCCTGCAAGGACAAAGGTCATGTTTTGCCTAGGGAGATTAGAGTATCGGTCGA,6.26
13,TGCTGGAGATGAGGCTCAGACCTGACCTTTGCCTAGGGAGATTAGAGTATCGGTCGA,6.49
14,TTCCCATTCATAAAATTACGCCACAGAGTTGCCTAGGGAGATTAGAGTATCGGTCGA,-0.871
15,TTCCCCTCCCTTCCACCTTTGCCCTCCAAAGCCTAGGGAGATTAGAGTATCGGTCGA,5.76
16,GCCACCCCCGTTAATTTCTAACCAATGCAGGCCTAGGGAGATTAGAGTATCGGTCGA,0.623
17,CTGCGTAACTTACAGTGCACTTTGACCGCTGCCTAGGGAGATTAGAGTATCGGTCGA,7.14
18,AAGAAATAAAAACAGCTGGGTTCCAAAAGGGCCTAGGGAGATTAGAGTATCGGTCGA,0.155
19,TGCCTGCAGGAGAGAGCAAAGTCCACGCATGCCTAGGGAGATTAGAGTATCGGTCGA,6.29
20,GGCACAGTAACCTGACCCCCAGTGGAATGTGCCTAGGGAGATTAGAGTATCGGTCGA,3.32
21,AAGGCTTTGAAGTCTGGTGGCAAGTACCCTGCCTAGGGAGATTAGAGTATCGGTCGA,-0.842
22,CCTGCATATCCTGACTGCTGACCTTTAAGCGCCTAGGGAGATTAGAGTATCGGTCGA,4.85
23,TGGCTGGCGGCTAGTGTACAGGTGACCTTTGCCTAGGGAGATTAGAGTATCGGTCGA,7.2
24,TATCCAATAAAACACTATCTTCTTTCAGTGGCCTAGGGAGATTAGAGTATCGGTCGA,0.883
25,TTCCACCTGGAATGCACTTGTTCCGGATAGGCCTAGGGAGATTAGAGTATCGGTCGA,1.11
26,AGGCTGAAGGGAAGCTCTGGGAGTGCCCTTGCCTAGGGAGATTAGAGTATCGGTCGA,1.93
27,CCTCCTAATCACTGCCCTTTGGTGCCTCTTGCCTAGGGAGATTAGAGTATCGGTCGA,2.28

row,Sequence,binding signal [log2 normalized intensity]
1,CCCTCGACCTTTGCCCTCCATAAGGGGGAGGCCTAGGGAGATTAGAGTATCGGTCGA,6.24
2,TCCTCTCAAAGTCCACCCGGCCAGCAGATGGCCTAGGGAGATTAGAGTATCGGTCGA,2.46
3,ACTGCTCCAGTGGACATTGGCCCTTTGACCGCCTAGGGAGATTAGAGTATCGGTCGA,5.99
4,GACCTTTGAACACCACAAGTTTGAACTGCAGCCTAGGGAGATTAGAGTATCGGTCGA,5.05
5,CGACCCCTCGAGGCAACCTTTGACCTGGTAGCCTAGGGAGATTAGAGTATCGGTCGA,7.48
6,CTGAAGAATTTGGACTTTGCACTAAAAGCCGCCTAGGGAGATTAGAGTATCGGTCGA,6.95
7,TAGGGCCTTGCTATGGAGTGGACTTTGGCTGCCTAGGGAGATTAGAGTATCGGTCGA,6.16
8,GAACCTGCCCTCTGTCCCATGGTGTACAAGGCCTAGGGAGATTAGAGTATCGGTCGA,1.26
9,CTTTTTGACCTTGCAGTGGCAAGGCAAAAGGCCTAGGGAGATTAGAGTATCGGTCGA,1.56
10,AGACATCGACCTTTGTGGGCTTCAGACATTGCCTAGGGAGATTAGAGTATCGGTCGA,1.71
11,CCTCCTCTCTGGGTCAAAGGTCATCGCACCGCCTAGGGAGATTAGAGTATCGGTCGA,7.54
12,TATCTGGTTCAAAGGTCATTTCTGCTTGCAGCCTAGGGAGATTAGAGTATCGGTCGA,5.75
13,CTGACCTTTGCCCCCAGCCTCTCACAGTAGGCCTAGGGAGATTAGAGTATCGGTCGA,6.87
14,AGTGTAAATATTTGAGGACACAAAGTGGACGCCTAGGGAGATTAGAGTATCGGTCGA,2.09
15,AAACTTATCTTGTGACCTTTGACTCATTATGCCTAGGGAGATTAGAGTATCGGTCGA,6.43
16,ACTTTAACCTTTAGATTACTAGGAATTGATGCCTAGGGAGATTAGAGTATCGGTCGA,0.914
17,TAACTCAAAATCTGCTCTGTCCTGAGATGTGCCTAGGGAGATTAGAGTATCGGTCGA,1.06
18,TCATCCGCATCTGAAGATAAGAGAAGTTGCGCCTAGGGAGATTAGAGTATCGGTCGA,-0.83
19,ATTACATATTAACCTTTGCCCCAGCTGTCAGCCTAGGGAGATTAGAGTATCGGTCGA,5.74
20,TGCATGCAAAAAGGCTGACCTTTGACTCTCGCCTAGGGAGATTAGAGTATCGGTCGA,7.57
21,AAGAGACTTTGCCCTTTTTTTCTCTCCCCTGCCTAGGGAGATTAGAGTATCGGTCGA,3.42
22,CAAACAGCTTAGGGTTCAAACTCCAGCTCTGCCTAGGGAGATTAGAGTATCGGTCGA,3.29
23,TGATAAGCAAGATGACTTTGGTCTAGACACGCCTAGGGAGATTAGAGTATCGGTCGA,0.829
24,TGGATCATGTGTCTGAGCAAGTTTCCTCCTGCCTAGGGAGATTAGAGTATCGGTCGA,-0.544
25,GGACTTGATCCAGGGCAAAGGTCATAATTTGCCTAGGGAGATTAGAGTATCGGTCGA,6.98
26,TTCTCTGTGACCTTTGGAAGGTGGGGGAGGGCCTAGGGAGATTAGAGTATCGGTCGA,4.13
27,AATTTTTTTTTCTTATCTCACTGGATGTGTGCCTAGGGAGATTAGAGTATCGGTCGA,2.22
